# Sampled rows, rich in hits. Any-hit rate of the full collection: about 4.7%.
# LMP1 NFkB inh: reduces LMP1-driven NF-kappaB luciferase signal; AID 504558; inhibition, % at 12.5 µM; LMP1-induced NF-kappaB luciferase reporter cells, luminescence; hit rate 0.69% among 350,000; in the data active = inhibition above about 41%;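 note: 0% = neutral control wells and 100% = reference inhibitor control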
# TWEAK-Fn14 inh: blocks TWEAK-Fn14 interaction in a reporter cell assay | TWEAK-stimulated Fn14 reporter cells, luciferase luminescence, 8 h | AID 1159606 | hit rate 2% among 360,000 | inhibition, % at 10 µM; in the data active = inhibition above about 50%
# HSP90 inh: blocks HSP90-mediated luciferase refolding in reticulocyte lysate. Rabbit reticulocyte lysate, luciferase refolding luminescence, 3 h. inhibition, % at 5.6 µM. hit rate 0.91% among 290,000. AID 1789;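 active = inhibition above the screen-wide mean plus 3 SD, computed separately per campaign, cut at about 16% in these data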;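 note: 0% = DMSO wells and 100% = 60 µM geldanamycin wells; inhibitors lower the luminescence because luciferase stays unfolded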
# HSF1 inhib: HSF1 inhibition; activity change, negative = inhibition, % at 7.5 µM (by protocol); AID 2098; hit rate 0.77% among 300,000; NIH3T3-HGL HSE-luciferase, MG132-induced, luminescence 8 h; hits give low values;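 active = more than half of replicate wells show activity change below -50%, luminescence cut by over half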;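 note: luciferase reports HSF-1 transcriptional activity via heat shock element; 0% = median of DMSO wells and -100% = zero luminescence signal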
# HSF-1 act: increases HSF-1 driven luciferase reporter signal; NIH3T3-HGL HSF-1 luciferase reporter, MG132, 8 h; 100% = twice DMSO control signal; activation, % at 9 µM; hit rate 1.7% among 300,000; AID 504408;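 active = mean replicate activation of at least 50% with a set share of replicates each reaching 50%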;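 note: 0% = median of the neutral control wells and 100% = twice that signal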
# TROY signal inh: blocks TROY-dependent signaling in reporter cells; inhibition, % at 10 µM; hit rate 0.98% among 360,000; AID 1347056; Q293 LMP1-TROYcd NF-kB luciferase reporter, 4 h;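 active = compounds whose plate-normalised and pattern-corrected inhibition of the luciferase reporter signal at the single screening dose is 50% or more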
# * marks the source's active call; other numbers are inactive results; ? = inconclusive; . = no result given.
SMILES,LMP1 NFkB inh,TWEAK-Fn14 inh,HSP90 inh,HSF1 inhib,HSF-1 act,TROY signal inh
O=C(CC[C@H]1O[C@@H](n2cnc3c(NC(=O)c4ccccc4)ncnc32)[C@H](O)[C@@H]1O)NCc1cccc2ccccc12,.,-1,.,.,.,10
CCc1nc2ccc(C(=O)N(C)CCCN(C)C)cn2c1N(C=O)CCC(C)C,.,17,.,.,.,-4
CCc1cccc(NS(=O)(=O)c2ccc3c(c2)NC(=O)C(C)S3)c1 (stereo not given),13,24,6,35,77*,21
Cc1ccc(C(=O)n2cnnc2N)cc1,-1,13,1,15,66*,35
CC(=O)Nc1ccc(Nc2nc(-c3sc(C)nc3C)cs2)cc1,16,12,-2,-2,-7,13
CC(=Nc1ccc(C)cc1C)c1sc2ccccc2c1O,-46,39,0,12,53*,32
NC(=S)NN=Cc1nccc2c(C(F)(F)C(F)(F)C(F)(F)F)cccc12,82*,22,.,.,.,-58
CCOC(=O)N1CCC(Nc2ncnc3c2cnn3-c2ccc(Cl)cc2)CC1,-3,49,9,-48,-54,50*
CCOc1ccc(N/C(SCc2cccc([N+](=O)[O-])c2)=C(/C#N)C(N)=O)cc1,-6,8,0,13,12,11
COc1cc(Br)cc(/C=C/c2ccc3cccc(O)c3n2)c1OC,9,0,7,-3,10,-27
Cc1nc2ccc(F)cc2cc1C(=O)Nc1ccc(Cl)c(Cl)c1,14,51*,-1,-5,11,-7
CCCCCCn1c(=O)n2n(c1=O)C[C@]1(OC(=O)NC3CC3)CN(S(=O)(=O)c3ccc(C)cc3)C[C@]1(O)C2,-13,5,.,.,.,12
COC(=O)N(C)C[C@H]1OCc2cnnn2CCCC(=O)N([C@@H](C)CO)C[C@H]1C,3,-6,.,.,.,2
Cc1ccnc(NC(=O)c2ccccc2NC(=O)c2ccccc2)c1,0,9,4,8,-8,15
Cc1cc(C)n2nc(C(=O)N/N=C/c3cccc(Cl)c3)nc2n1,5,-20,1,21,56*,-23
CCOC(=O)CS(=O)(=O)c1nc(-c2ccccc2)cc(C(F)(F)F)n1,?,35,9,124,137*,39
C[C@@H]1CN([C@H](C)CO)C(=O)c2cc(NC(=O)Nc3ccc(C(F)(F)F)cc3)ccc2O[C@H]1CN(C)S(=O)(=O)c1ccccc1,5,55*,.,.,.,29
COCc1cc(=O)[nH]c(Nc2nc3ccc(C)cc3o2)n1,2,106*,-1,171,210*,-24
CCOC(=O)C1=C(O)/C(=C/c2ccc(-c3ccccc3C(=O)O)o2)SC1=Nc1ccc(C)cc1,-5,58*,.,.,.,2
O=C1CC(C(=O)N2CCCc3ccccc32)CN1c1ccc(Cl)cc1 (stereo not given),2,21,4,-7,20,7
Nc1nc(Oc2ccc(F)cc2)c(Br)c(=O)[nH]1,2,36,5,-64*,-72,-9
O=C(Nc1ccc(N2CCCC2)c(Cl)c1)c1cccnc1,-10,83*,3,-10,6,.
CCOC(=O)c1c(C)n(-c2ccc(F)cc2)c2ccc(O)cc12,18,23,-6,3,-15,0
Cc1cc(C)c2oc(-c3cccc(N)c3)nc2c1,-4,-13,0,5,8,-79
O=C(CCl)Nc1cc(SCC(O)CO)cc([N+](=O)[O-])c1 (stereo not given),25,10,4,-71*,-73,-4
SMILES,LMP1 NFkB inh,TWEAK-Fn14 inh,HSP90 inh,HSF1 inhib,HSF-1 act,TROY signal inh
CC1(C)CC(=O)c2cc(C(=O)NNc3ccccc3)c(=O)n(-c3ccccc3)c2C1,-23,-11,4,1,6,-4
Cc1ccc2c(CN3CCN(S(=O)(=O)/C=C/c4ccccc4)CC3)cc(=O)oc2c1,5,-23,-1,28,78*,11
COc1cc(CCCN2CCNC[C@@H]2Cc2ccc(O)cc2)cc(OC)c1OC,7,-12,.,-55*,-66,-10
CCCc1cc(CN(C)C(=O)c2ccc(OC3CCN(C(C)=O)CC3)c(OC)c2)[nH]n1,-1,-3,.,.,.,3
CC[C@@H](C)[C@H](NC(=O)OC(C)(C)C)c1nnc(S(=O)(=O)Cc2cc(C)ccc2C)o1,4,23,1,-66*,-65,73*
CCc1ccc2c(c1)C(c1ccncc1)=NNC(c1ccccc1)=N2,0,-16,-3,5,15,-49
COCCNC(=O)C(=O)Nc1cccc(Br)c1,-8,-7,-1,-3,-9,-40
CNC[C@H]1Oc2cc(Br)ccc2S(=O)(=O)N([C@H](C)CO)C[C@H]1C,-2,-8,.,.,.,-15
COCCNc1nc(NCC2CCCCC2)c2sc(-c3ccccc3)cc2n1,.,12,.,.,.,1
CCOc1ccc2nc(SCC(=O)c3cccs3)sc2c1,-55,-11,-2,35,61*,-65
CC1(C(=O)NCC2CC2)Cc2c(-c3cccc(C(F)(F)F)c3)ccnc2O1 (stereo not given),.,5,.,.,.,9
O=C1c2ccccc2-c2nnc(-c3ccc(F)cc3)cc21,11,75*,-2,12,38,-2
Cc1ccnc(N/C=C(/NC(=O)c2ccccc2)C(=O)NN)n1,5,-5,-3,-9,-2,8
C=CCn1c(NCCc2ccccc2)nc2c1c(=O)n(C)c(=O)n2C,37,46,-3,-4,-3,38
O=C(CSc1c2c(nc3ccccc13)CCCC2)NCc1ccco1,8,-17,1,40,86*,0
CCC(=O)Nc1ccc(C(=O)NNC(=O)CCCCC(=O)NNC(=O)c2ccc(NC(=O)CC)cc2)cc1,1,-4,.,.,.,-7
COc1ccc(NC(=O)c2nn(C)c(=O)c3ccccc23)cc1S(=O)(=O)Nc1ccccc1Cl,4,25,2,47,65*,9
FC(F)(F)c1cnc(NNC(=S)Nc2ccccc2Cl)c(Cl)c1,-1,51*,5,4,8,59*
CCOC(=O)c1nn(-c2ccc(C)c(C)c2)cc1O,3,23,3,24,21,-19
O=C(NC(=S)Nc1ccc(N2CCOCC2)c(Cl)c1)c1cccs1,0,5,-1,6,28,9
N#Cc1c2ccc([N+](=O)[O-])cc2[n+]([O-])n1-c1ccccc1,50*,17,.,.,.,-4
COc1ccc(CCNC(=O)CC2Nc3cc(C)c(C)cc3NC2=O)cc1OC (stereo not given),4,-1,2,0,16,18

# High-throughput results (PubChem)
